High-throughput results: PubChem, several laboratories
A selection: hits, their analogues and other compounds. The true share with any hit is near 3.5%.
BJeLR lethal – BJeLR cell viability loss; BJeLR (HRASV12) viability, CellTiter-Glo ATP luminescence, 48 h; inhibition, % (no concentration beside the values); actives 0.17% (n = 300,000); AID 1554; in the data active = inhibition above about 50%; inconclusive = no clear call, values can overlap the other calls
BoNT F protease – blocks Botulinum neurotoxin F light chain protease; Multiplex microsphere protease cleavage assay, flow cytometry; inhibition, % at 10 µM; actives 0.22% (n = 360,000); AID 588497; in the data active = inhibition above about 35%, passing the limit was not always enough; inconclusive = no clear call, values can overlap the other calls; also: plate controls were buffer without enzyme for full effect and enzyme alone for no effect
BoNT-A LC inh2 – BoNT A light chain protease inhibition. inhibition, % at 10 µM. multiplex microsphere protease substrate cleavage, flow cytometry. actives 0.17% (n = 360,000); in the data active = inhibition above about 30%; inconclusive = no clear call, values can overlap the other calls; also: plate controls were buffer without enzyme for full effect and enzyme alone for no effect
Bead autofluor – compound fluorescence in toxin protease inhibitor counterscreen; compound autofluorescence counterscreen, microsphere flow cytometry; active compounds read high; fluorescence intensity (test concentration not listed); actives 3.1% (n = 360,000); in the data active = fluorescence intensity above about 16000; inconclusive = no clear call, values can overlap the other calls
Anthrax LF prot – inhibitors of Bacillus anthracis lethal factor protease. AID 588501. multiplex microsphere protease cleavage assay, LF. P15917. actives 0.12% (n = 360,000). inhibition, % at 10 µM; in the data active = inhibition above about 30%; inconclusive = no clear call, values can overlap the other calls; also: plate controls were buffer without enzyme for full effect and enzyme alone for no effect
Target sequence (P15917 whole entry, looked up): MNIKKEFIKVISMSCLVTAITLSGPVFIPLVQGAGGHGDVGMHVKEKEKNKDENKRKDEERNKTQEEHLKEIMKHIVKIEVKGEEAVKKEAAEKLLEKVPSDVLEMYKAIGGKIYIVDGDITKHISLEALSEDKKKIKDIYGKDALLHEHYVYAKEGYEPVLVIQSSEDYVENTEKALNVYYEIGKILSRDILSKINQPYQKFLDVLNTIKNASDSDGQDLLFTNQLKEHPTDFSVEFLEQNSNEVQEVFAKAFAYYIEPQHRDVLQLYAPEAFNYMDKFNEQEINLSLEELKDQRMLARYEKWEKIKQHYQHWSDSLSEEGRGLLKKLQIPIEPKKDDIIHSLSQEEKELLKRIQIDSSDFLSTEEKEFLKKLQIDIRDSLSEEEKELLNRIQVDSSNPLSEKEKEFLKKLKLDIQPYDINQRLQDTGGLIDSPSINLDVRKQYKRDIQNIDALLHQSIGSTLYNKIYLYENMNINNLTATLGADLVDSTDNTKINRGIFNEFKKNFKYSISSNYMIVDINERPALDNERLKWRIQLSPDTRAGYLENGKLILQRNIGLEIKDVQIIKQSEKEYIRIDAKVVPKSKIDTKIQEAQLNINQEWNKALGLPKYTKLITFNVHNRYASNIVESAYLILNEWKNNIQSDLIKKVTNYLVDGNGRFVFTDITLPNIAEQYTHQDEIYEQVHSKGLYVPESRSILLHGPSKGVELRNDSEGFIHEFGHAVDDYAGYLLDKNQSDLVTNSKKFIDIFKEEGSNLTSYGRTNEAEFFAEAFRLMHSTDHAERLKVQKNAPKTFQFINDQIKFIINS
BoNTA LC inh 2 – blocks botulinum neurotoxin A light chain protease | inhibition, % at 10 µM | actives 10% (n = 150) | shares compounds with BoNT-A LC inh2 | multiplex microsphere protease cleavage assay, flow cytometry; in the data active = inhibition above about 24%
Anthrax LF CP2 – blocks anthrax lethal factor protease; shares compounds with BoNT-A LC inh2; multiplex microsphere protease cleavage assay; inhibition, % at 10 µM; actives 7% (n = 150); AID 602327
BoNT-F LC CP2 – inhibitors of botulinum neurotoxin F light chain protease; shares compounds with BoNT-A LC inh2; multiplex microsphere protease cleavage assay, flow cytometry; inhibition, % at 10 µM; actives 7% (n = 150)
Active calls of the source: *; ? = inconclusive; . = no result given; + = active, no number. Rule as the data show it, unless noted: active = inhibition above about 25%; inactive = the rest.

SMILES | BJeLR lethal | BoNT F protease | BoNT-A LC inh2 | Bead autofluor | Anthrax LF prot | BoNTA LC inh 2 | Anthrax LF CP2 | BoNT-F LC CP2
O=C(CCC1CCCC1)N1CCN(S(=O)(=O)c2ccc(Br)cc2)CC1 | . | 83* | 80* | 6066 | 89* | 2 | 0 | 6
CNC(=S)N1N=C(c2ccc(C)cc2)CC1c1ccc(Cl)cc1 (configuration not stated) | -2 | -4 | -2 | ? | -3 | . | . | .
CCOC(=O)C1=C(c2ccccc2)N=c2s/c(=C\c3ccco3)c(=O)n2C1c1cccs1 (configuration not stated) | -2 | -4 | 8 | 11119 | 8 | . | . | .
Cc1cccc2c1NC1(CCCC1)CC2C (configuration not stated) | 1 | + | 7 | 4778 | -6 | 3 | -2 | +
Cc1ccc2c(c1)/C(=N/OS(=O)(=O)c1ccccc1)CCS2 | 0 | ? | ? | ? | -14 | . | . | .
Cc1cc2ccccc2n1CCNC(=O)C1CC1 | -2 | 23 | 69* | 3417 | 44* | 9 | 10 | 4
CN=C1SC(CC(=O)Nc2ccc(C(C)=O)cc2)C(=O)N1C (configuration not stated) | 15 | -13 | 0 | 4817 | 0 | . | . | .
Cc1cc2nc(-c3cccc(Cl)c3)c(Cc3ccsc3)n2c(C)c1Br | . | -6 | 3 | 6217 | 3 | 9 | -5 | 2
Cc1cc2cc(CNC(=O)Nc3ccc(Cl)c(Cl)c3)ccc2n1C | -23 | -123 | 35* | 2226 | -117 | 10 | -6 | -38
Cc1cc2nc(-c3cccc(Br)c3)c(Cc3ccsc3)n2c(C)c1Br | . | -8 | 1 | 4588 | -7 | 4 | 1 | 7
Cc1nn(CC(=O)NNC(=O)c2ccccc2F)c([N+](=O)[O-])c1Br | -6 | 0 | 0 | 6316 | -5 | . | . | .
Cc1cc2ccccc2n1CCNC(=O)C1CCCCC1 | -4 | -27 | 96* | 2400 | 27 | 4 | 2 | 6
CC1CCN(CCCNC(=O)COc2cc(=O)n(C)c3ccccc23)CC1 | 6 | 5 | 0 | ? | ? | . | . | .
COP(=O)(OC)C(NC(=O)C(C)(C)C)=C(Cl)Cl | -4 | 1 | 0 | 9697 | 3 | . | . | .
COc1ccc(-c2nc3cc(C)c(Br)c(C)n3c2Cc2ccsc2)cc1OC | . | -4 | 2 | 4388 | 0 | 3 | -2 | -7
CCN(CC)c1ccc(-c2sc(Nc3ccccc3)n[n+]2-c2ccc(F)cc2)cc1 | 10 | 1 | 27 | 17190* | 44* | 7 | 14 | 3
O=C(Cc1ccccc1)c1ccccn1 | . | -5 | 33* | 10134 | 23 | 33* | 29* | 3
COc1ccccc1N1CCN(c2ccc3c(c2)S(=O)(=O)c2cccc(C(=O)NCC4CC4)c2C3=O)CC1 | . | -3 | 0 | 3266 | -6 | 3 | 3 | 15
Cc1cc2nc(-c3ccc(F)cc3)c(Cc3cccc(Cl)c3)n2c(C)c1Br | . | -6 | 2 | 4535 | -1 | 3 | 0 | 6
OCCN1CCN(c2ncnc3c2ncn3[C@H]2CN(Cc3ccncc3)C[C@@H](CO)O2)CC1 | . | -6 | -1 | 3035 | -5 | . | . | .
Cc1onc(-c2ccccc2Cl)c1C(=O)NCc1ccc2c(c1)cc(C)n2C | 9 | -87 | 83* | 2004 | -75 | 49* | 20 | -40
O=C(NC1CC1)c1nc2c(nnn2Cc2ccccc2Cl)c(=O)[nH]1 | 8 | 2 | -1 | 7900 | 8 | . | . | .
COc1ccc(CCN2CC(C(=O)N3CCC(O)(c4ccccc4)CC3)CCC2=O)cc1 (configuration not stated) | -5 | 1 | -1 | 6016 | 0 | . | . | .
Cn1ccc2c(-c3ccc(C(=O)O)cc3)cc3c(c21)C1CCC3C1 (configuration not stated) | . | 10 | 0 | 6150 | 8 | 3 | 1 | 8
CC1CCN(C2CCN(S(=O)(=O)c3ccc(F)cc3)CC2)CC1 | 0 | 8 | 3 | 9245 | -3 | . | . | .
SMILES | BJeLR lethal | BoNT F protease | BoNT-A LC inh2 | Bead autofluor | Anthrax LF prot | BoNTA LC inh 2 | Anthrax LF CP2 | BoNT-F LC CP2
CN(C)c1ccc(CC(=O)N2CCCCC2c2cc(C(=O)Nc3ccccc3)no2)cc1 (configuration not stated) | . | -5 | 0 | 3912 | -4 | . | . | .
COc1ccc(C(CNC(=O)c2ccc(OC)c(S(=O)(=O)N3CCCC3)c2)N2CCCC2)cc1 (configuration not stated) | . | 40* | -12 | 21380* | 1 | -17 | 2 | 24
Cc1cc(CNC(=O)CC2C(=O)NCCN2CC(C)(C)C)nn1C (configuration not stated) | 0 | 1 | 0 | 2579 | -1 | . | . | .
COc1ccc([C@@H]2[C@@H]3C(=O)N(C(C)(C)C)C(=O)[C@@H]3[C@]3(Cc4ccc(Cl)cc4)C(=O)N(c4cccc(F)c4)C(=O)N23)cc1 | . | -11 | 0 | 4047 | 1 | . | . | .
O=C(CC[C@H]1O[C@@H](n2ccc(=O)[nH]c2=O)[C@H](O)[C@@H]1O)N[C@H](Cc1ccccc1)C(=O)NCc1cccs1 | . | -7 | 0 | 4174 | -12 | . | . | .
CC(C)(C)c1nnc(N/N=C/c2ccccc2)n(N)c1=O | 3 | -1 | 0 | 1951 | -1 | . | . | .
Cc1ccc(NC(=O)COC(=O)C(NS(=O)(=O)c2ccc(Cl)cc2)C(C)O)cc1C (configuration not stated) | -16 | -1 | 0 | 2166 | 2 | . | . | .
O[C@H]1CN(CC2CCCCC2)[C@@H](c2ccc(Cl)cc2)C[C@@H]1n1cc(C2CC2)nn1 | . | -2 | 0 | 3907 | -6 | . | . | .
Cc1cc2nc(C(C)(C)C)c(Cc3ccccc3)n2c(C)c1Br | . | -7 | 0 | 6022 | -8 | . | . | .
CC1=CC(=O)C=CC1=Nc1ccc(N(C)C)cc1 | . | -22 | -1 | 5150 | -23 | . | . | .
COc1cccc(C(=O)OCC(=O)c2c[nH]c3ccccc23)c1O | -18 | -6 | 1 | 4429 | -2 | 10 | 13 | 37*
